Screens as filed in PubChem.
A selection: hits, their analogues and other compounds. The true share with any hit is near 2.3%.
M1 antag: human CHRM1 antagonism. P11229. CHO-K1 hM1, Fluo-8 calcium fluorescence, ACh EC80 antagonist. inhibition, % at 3 µM. 1.3% of 360,000 active. AID 588852;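 active means percent inhibition above its own plate's cutoff, namely the mean of that plate's compound wells plus 3 SD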;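 further: peak over basal fluorescence ratio during 140 s after agonist addition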
Target sequence (P11229 whole entry, looked up): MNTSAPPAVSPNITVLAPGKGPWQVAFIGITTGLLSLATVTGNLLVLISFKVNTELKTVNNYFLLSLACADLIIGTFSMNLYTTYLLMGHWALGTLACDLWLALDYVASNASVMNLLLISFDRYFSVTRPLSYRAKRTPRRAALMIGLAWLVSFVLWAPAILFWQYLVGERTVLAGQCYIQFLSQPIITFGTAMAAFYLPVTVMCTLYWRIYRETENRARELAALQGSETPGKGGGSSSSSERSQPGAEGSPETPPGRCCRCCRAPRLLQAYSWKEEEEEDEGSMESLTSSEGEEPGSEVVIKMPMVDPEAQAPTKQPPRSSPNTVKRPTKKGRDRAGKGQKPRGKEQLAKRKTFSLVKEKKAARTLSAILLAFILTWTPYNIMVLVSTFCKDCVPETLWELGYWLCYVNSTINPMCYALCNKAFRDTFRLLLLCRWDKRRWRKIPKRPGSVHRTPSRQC
CHO-K1 Ca PAM: nonselective activator or artifact in parental CHO-K1 calcium assay; ATP EC20, Fluo-8 calcium fluorescence; 0% at ATP EC20, 100% at ATP max; activation, % at 3 µM; 0.02% of 360,000 active; AID 602247;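 active means activation above the run cutoff, the mean activation of all test compounds plus 3 SD, cut at about 40% in these data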;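 further: peak over basal fluorescence ratio in a 140 s read after ATP addition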
CHRM1 PAM: positive allosteric modulators of human M1 muscarinic receptor. CHO-K1 hM1, Fluo-8 calcium fluorescence, ACh EC20; 0% = ACh EC20, 100% = maximal ACh. activation, % at 3 µM. 0.088% of 360,000 active; in the data active means activation above about 19%, passing the limit was not always enough
M1 ag parental: M1 agonist counterscreen hit in parental CHO-K1 cells; Fluo-8 calcium fluorescence; scaled to maximal ATP response, vehicle zero; AID 602248; activation, % at 3 µM; 0.48% of 360,000 active; in the data active means activation above about 15%;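 further: untransfected CHO-K1 host cells lacking M1 receptor as counterscreen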
CHO-K1 Ca antag: M1 antagonist counterscreen hit in parental CHO-K1 cells; ATP-induced calcium, Fluo-8 fluorescence; inhibition, % at 3 µM; 0.6% of 360,000 active;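 active means inhibition above a per-plate cutoff, the plate's mean sample inhibition plus 3 SD, cut at about 24% in these data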
CHRM1 agonist: activates human CHRM1 receptor | CHO-K1 hM1, Fluo-8 calcium fluorescence, agonist mode; 0% DMSO, 100% acetylcholine EC100 | activation, % at 3 µM | 0.33% of 360,000 active | AID 588814;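 active means activation above the run's mean compound activation plus 3 SD, cut at about 16% in these data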;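 further: peak over basal fluorescence ratio within a 140 s kinetic read after compound addition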
Each line names hits and unclear results; the compound was inactive in the other large screens.

CCOC(=O)C1CCCN(C(=O)Cc2ccc(C)cc2)C1 (stereo not drawn)	none
CO/N=C/CC(=O)Nc1ccc(F)cc1F	none
CCOC(=O)N1CCN(C(=O)c2c[nH]c3ccc(S(=O)(=O)N(C)c4ccccc4C)cc3c2=O)CC1	CHO-K1 Ca antag 58
CCCCCCn1c(CN2CCN(CCO)CC2)nc2c1c(=O)n(C)c(=O)n2C	CHO-K1 Ca antag 24
CCN(CC)CCCCN1c2ccccc2Sc2ccccc21	M1 antag 101
COc1ccc(NC(=O)CN2CCN(c3ccc(Cl)cc3)CC2)c(OC)c1	CHO-K1 Ca PAM 42.2
CCC1=NN(C(=O)COc2ccccc2)C(O)(c2ccc(Br)cc2)C1 (stereo not drawn)	M1 ag parental 22
COc1ccc(C)cc1-n1nnnc1SC(C)C(=O)NC1CCCC1 (stereo not drawn)	none
Cc1ccccc1-n1c(C)n[nH]c1=S	none
O=C(/C(=C/O)N=Nc1ccccc1)c1ccncc1	M1 ag parental 23
C[C@@]12C(=O)Nc3ccc(F)cc3C(=O)N1[C@H]1c3ccccc3OC[C@@H]1[C@@H]2c1ccccc1	M1 antag 89
Cc1nnc(SCC(=O)Nc2cccc(S(=O)(=O)N3CCCC3)c2)n1C1CC1	none
Cc1ccc(S(=O)(=O)N2CCN(C)CC2)cc1C	none
O=C(Nc1ccc(S(=O)(=O)N2CCCc3ccccc32)cc1)C1CCCO1 (stereo not drawn)	M1 antag 39.8
CC(OCCN1CCCC1)(c1ccc(F)cc1)c1ccc(F)cc1	M1 antag 92
CC(C)=CCN1CCN(C/C(Cl)=C/c2ccccc2)CC1CCO (stereo not drawn)	none
O=C(CSC1=NS(=O)(=O)c2ccccc2N1)NCc1ccc(F)cc1	none
CCCCCC(=O)NC(=S)Nc1ccc(N2CCCCC2)c(Cl)c1	none
c1ccc(Cc2noc(CN3CCN(Cc4ccc5c(c4)OCO5)CC3)n2)cc1	none
CCCN(CCC)S(=O)(=O)c1cccc(-c2csc(C)n2)c1	M1 ag parental 22
Nc1ccc(S(=O)(=O)N2CCc3ccccc32)cc1	none
CN(CC(=O)OCC(=O)NC1CCCC1)S(=O)(=O)c1ccc(Cl)cc1	none
CCCNC(=O)C1(C)CCN(C(=O)c2ccc(F)c(Cl)c2)C1 (stereo not drawn)	none
CCCc1nc(NCc2ccncc2)c2nnn(Cc3ccccc3F)c2n1	none
O=S(=O)(c1ccc(F)cc1)N1CCC(N2CCCC2)CC1	CHO-K1 Ca antag 40
O=[N+]([O-])c1c(Nc2ccc(O)cc2)cc(Cl)c2nonc12	M1 antag 41.5, CHO-K1 Ca antag 44.5
CCN(CC)CCC#CC1(O)c2ccccc2-c2ccccc21	M1 antag 99
CCOC(=O)C1CCCN(CC(=O)NC2CC2)C1 (stereo not drawn)	CHRM1 agonist 25.0
COc1ccc(CCC(=O)OCC(=O)Nc2sccc2C(N)=O)cc1OC	CHO-K1 Ca antag 25.5
CC(C(=O)Nc1ccc(S(=O)(=O)N2CCCC2)cc1)N1CCc2ccccc2C1 (stereo not drawn)	M1 antag 101
O=C(O)c1nn(CC(=O)N2CCN(c3ncc(C(F)(F)F)cc3Cl)CC2)c(=O)c2ccccc12	none
Cc1ccc(C)c(-c2cc(C(=O)Nc3nccs3)c3ccccc3n2)c1	M1 antag 33
CC1CCCC(C)N1C(=O)c1cc(F)c(F)cc1Cl (stereo not drawn)	none
O=[N+]([O-])c1ccc(CSc2nc3ccccc3o2)cc1	none
CCOC(=O)C1CCN(C(=O)c2sc3nc(-c4ccccc4)cn3c2C)CC1	none
O=C(OCc1cn([C@H]2CN(CC3CCCCC3)[C@@H](c3ccc(Cl)cc3)C[C@@H]2O)nn1)c1ccccc1	none
COc1ccc(N2C[C@H](C)[C@@H](CC(=O)Nc3ccc(Br)cc3)C2=O)cc1	CHO-K1 Ca antag 24.6
Cc1ccc(SCC(=O)OCC(=O)N(C)CC(=O)Nc2ccc(F)cc2)cc1C	M1 ag parental 46, CHRM1 agonist 32
CC(=O)NCCNc1nc2cc(-c3ccsc3)sc2c(=O)n1C	none
CCCCNc1c(-c2cccc(-c3ccc(OC)cc3)c2)nc2cc(C)ccn12	M1 antag 62
CCCCNC(=O)c1ccc2c(c1)N(CC)C(=O)c1ccccc1S2(=O)=O	M1 antag 33
CCCCn1nnnc1C(CC)N1CCN(C/C=C/c2ccccc2)CC1 (stereo not drawn)	none
CCn1c2ccccc2c2nc3ccccc3nc21	none
O=C(NN=C1CCCC1)c1cc(-c2ccc(F)cc2)nc2ccccc12	none
COc1ccc(NC(=O)c2ccccc2N2C(=O)C3C4C=CC(C5CC45)C3C2=O)c(OC)c1 (stereo not drawn)	none
COc1ccc(NC(=O)Nc2cccc3c2O[C@H](CN(C)C(=O)Nc2ccc4c(c2)OCO4)[C@@H](C)CN([C@H](C)CO)C3=O)cc1	M1 antag 33
CCOc1ccc(NS(=O)(=O)c2ccc(C(=O)NCC(c3cccs3)N3CCOCC3)cc2)cc1 (stereo not drawn)	M1 ag parental 25, CHRM1 agonist 29
O=C(CC[C@H]1O[C@@H](n2cnc3c(NC(=O)c4ccccc4)ncnc32)[C@H](O)[C@@H]1O)NCCc1cc2ccccc2[nH]1	CHO-K1 Ca antag 27.2
COc1ccccc1CNC(=O)C1CCC(=O)N(CCCc2ccccc2)C1 (stereo not drawn)	CHO-K1 Ca antag 32.2
CN(C)C1=NC[C@H](Cc2ccccc2)N1CCCCc1ccccc1	M1 antag 34
O=C(CSc1nnc(-c2cccnc2)o1)Nc1ccccc1F	none
COc1ccccc1/C=N\NC(=O)c1ccc(COc2ccc(C)c(C)c2)o1	none
Cc1ccc(S(=O)(=O)Nc2ccc3cn[nH]c3c2)c(C)c1	none
Cc1cc(C)c(S(=O)(=O)Cc2ccc(Cl)cc2)c(=O)[nH]1	none
O=C(Nc1ccc(OC(F)(F)F)cc1)C1CCCN(C(=O)c2ccc(Cl)cc2)C1 (stereo not drawn)	M1 ag parental 20
Cc1ccc(NS(=O)(=O)c2ccc(C(=O)NCC(c3ccco3)N3CCCCC3)cc2)cc1 (stereo not drawn)	M1 ag parental 18
Fc1ccccc1CNc1ncnc2sccc12	none
COC(=O)c1ccc(CSc2nc3ccccc3o2)cc1	CHO-K1 Ca antag 29
COc1ccc(/C=C/C(=O)c2cc(F)ccc2OC(=O)c2ccc(OC)c(OC)c2)cc1OC	none
CC(C(=O)Nc1ccc(S(=O)(=O)N2CCCC2)cc1)N1CCCC(C(N)=O)C1 (stereo not drawn)	M1 antag 38
O=C(NC1CCCC1)c1cc(COc2ccc3ncccc3c2)on1	M1 antag 31
Cc1ccc2c(C)c(C(=O)N(Cc3cccs3)C3CCS(=O)(=O)C3)oc2c1 (stereo not drawn)	CHRM1 PAM 23.7
